# Source: PubChem BioAssay (EPA / NIEHS)
# Inconclusive results are not listed. Active and inactive are the calls of the source. The calls were made as follows, unless noted: active = hit-call score of the fitted dose curve at least 0.9, where 1 is the maximum; inactive = score below 0.9.
# Tests used:
# [1] = CCTE_Shafer_MEA_acute_interburst_interval_mean: CCTE's Neural Acute Assay for Mean Interburst Interval, Shafer Lab (AID 2284016);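 also: percent change of mean interburst interval versus each well's own pre-dose baseline; curves fitted for decrease in interburst interval relative to DMSO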
# In short: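 Rat cortical cultures, DIV 13/15; 20 min equilibration, 40 min baseline, compound 0.03-40 uM, 40 min re-recording, 37 C. Spikes detected at 8x rms noise (300-5000 Hz band-pass). Endpoint: % change in interburst interval, fitted in loss direction vs DMSO.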
# [2] = CCTE_Shafer_MEA_acute_burst_percentage_mean: CCTE's Neural Acute Assay for Percentage of Spikes in a Burst, Shafer Lab (AID 2284017)
# In short: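 Rat cortical cultures, DIV 13/15, 37 C. Spikes detected at 8x rms noise (300-5000 Hz band-pass). Burst spikes/total spikes averaged across electrodes per well; % change post- vs pre-treatment (40 min each), loss-of-signal fit vs DMSO.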
# [3] = CCTE_Shafer_MEA_acute_burst_percentage_std: CCTE's Neural Acute Assay for Standard Deviation of Burst Percentage, Shafer Lab (AID 2284018);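 also: fitted in the negative direction so actives lower burst percentage SD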
# In short: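 Primary rat cortical neurons on 16-electrode MEA wells were recorded 40 min at baseline (DIV 13 or 15), then 40 min after compound (0.03-40 uM), at 37 C. Well value is SD across electrodes of spikes-in-bursts/total spikes; endpoint is percent change, DMSO-referenced.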
# [4] = CCTE_Shafer_MEA_acute_per_network_burst_spike_number_mean: CCTE's Neural Acute Assay for Average Number of Spikes in a Network Burst, Shafer Lab (AID 2284019)
# In short: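 Acute exposure of rat primary cortical networks (DIV 13/15) on MEAs; adaptive spike detection at 8x rms noise, 37 C. Percent change in spikes per network burst after 40 min with compound (0.03-40 uM), negative direction vs DMSO.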
# [5] = CCTE_Shafer_MEA_acute_per_network_burst_spike_number_std: CCTE's Neural Acute Assay for Standard Deviation of Number of Spikes in a Network Burst, Shafer Lab (AID 2284020);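 also: fitted for decrease in spike-number SD versus DMSO so actives lower it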
# In short: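 Acute MEA exposure, rat cortical neurons, 0.03-40 uM. Per-well % change versus own baseline; DMSO as negative control.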
# [6] = CCTE_Shafer_MEA_acute_per_network_burst_electrodes_number_mean: CCTE's Neural Acute Assay for Mean Number of Electrodes in a Network Burst, Shafer Lab (AID 2284021);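 also: curves fitted for decreases only so hits reduce electrodes per burst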
# In short: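 Cultures of rat cortex neurons were exposed on DIV 13 or 15 to compounds at 0.03-40 uM in at least three wells each. Activity over 40 min before and 40 min after exposure at 37 C gave the percent change in electrodes per network burst.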
# [7] = CCTE_Shafer_MEA_acute_network_burst_percentage: CCTE's Neural Acute Assay for Percentage of Network Bursts, Shafer Lab (AID 2284022);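 also: curves fitted for loss so actives lower network burst percentage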
# In short: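 Cortical neurons from rat were grown over microelectrode arrays and used on day 13 or 15 in vitro. Wells with at least 10 active electrodes received test chemical at 0.03-40 uM. Activity during 40 min of exposure was compared with the preceding 40-min baseline.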
# [8] = CCTE_Shafer_MEA_acute_cross_correlation_area: CCTE's Neural Acute Assay for Area of Cross Correlation, Shafer Lab (AID 2284024);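 also: area under pooled inter-electrode spike cross-correlation near zero lag as percent change from own baseline; curves fitted for loss of cross-correlation area so actives lower synchrony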
# In short: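 Acute exposure of mature rat cortical networks (day 13 or 15 post-plating) to 0.03-40 uM compound. Spontaneous spiking on MEA, 40 min pre- and post-dose at 37 C.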
# [9] = CCTE_Shafer_MEA_acute_cross_correlation_HWHM: CCTE's Neural Acute Assay for Cross Correlation at Half Width at Half Maximum, Shafer Lab (AID 2284026);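 also: spontaneous network firing of rat primary cortical neurons on multiwell microelectrode arrays; percent change per well from pre-dose baseline in spike cross-correlogram half width; hits are a decrease in cross-correlogram half width relative to DMSO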
# In short: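 Primary cortex (rat), MEA, DIV 13/15; compound 0.03-40 uM; 40 min pre + 40 min post at 37 C; spike threshold 8x rms; wells need ≥10 active electrodes; endpoint = % change in cross-correlogram HWHM vs baseline, DMSO negative control.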
# [10] = CCTE_Shafer_MEA_acute_synchrony_index: CCTE's Neural Acute Assay for Synchrony, Shafer Lab (AID 2284027);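 also: network synchrony index of spontaneous spiking in primary rat cortical neurons on MEAs; fitted for loss of signal so actives lower synchrony relative to DMSO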
# In short: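 Rat cortical cultures, DIV 13/15; spikes detected at 8x rms noise, 300-5000 Hz band-pass. Compound 0.03-40 uM, ≥3 wells; 40-min pre- and post-exposure recordings, 37 C. Readout: % change in synchrony index; loss-of-signal fit vs DMSO.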
# [11] = CCTE_Shafer_MEA_dev_firing_rate_mean: CCTE's Neural Network Formation Assay for Mean Firing Rate, Shafer Lab (AID 2284031)
# In short: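 Read-out: spike count/recording length, averaged over active electrodes, then AUC across days 5, 7, 9, 12. Rat cortical cultures on MEA; continuous 12-day exposure, media and treatment renewed DIV 5, 9; DMSO baseline.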
# [12] = CCTE_Shafer_MEA_dev_burst_rate: CCTE's Neural Network Formation Assay for Burst Rate, Shafer Lab (AID 2284042)
# In short: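 Cells plated, treated day 0; recorded DIV 5, 7, 9, 12; fed and re-treated DIV 5, 9. Endpoint: bursts per recording time, active-electrode well mean, trapezoidal AUC, fitted in decreasing direction against DMSO baseline.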
# [13] = CCTE_Shafer_MEA_dev_active_electrodes_number: CCTE's Neural Network Formation Assay for Number of Active Electrodes, Shafer Lab (AID 2284040; active = hit-call score of the fitted dose curve at least 0.9, where 1 is the maximum)
# In short: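 Developing rat cortical networks on MEAs, exposed DIV 0–12. Value is the AUC of active-electrode counts (≥5 spikes/min) from days 5, 7, 9, 12, relative to DMSO.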
# [14] = target: Estrogen receptor (Homo sapiens) (UniProt P03372); assay: CCTE_Deisenroth_AIME_384WELL_LUC_Active: CCTE's 384-well Estrogen Receptor Transactivation Assay with AIME metabolic competence (ERTA luciferase; metabolism positive), Deisenroth Lab (AID 2284030; active = hit-call score of the fitted dose curve at least 0.9, where 1 is the maximum)
# Sequence of Estrogen receptor (Homo sapiens) (P03372 whole entry, looked up): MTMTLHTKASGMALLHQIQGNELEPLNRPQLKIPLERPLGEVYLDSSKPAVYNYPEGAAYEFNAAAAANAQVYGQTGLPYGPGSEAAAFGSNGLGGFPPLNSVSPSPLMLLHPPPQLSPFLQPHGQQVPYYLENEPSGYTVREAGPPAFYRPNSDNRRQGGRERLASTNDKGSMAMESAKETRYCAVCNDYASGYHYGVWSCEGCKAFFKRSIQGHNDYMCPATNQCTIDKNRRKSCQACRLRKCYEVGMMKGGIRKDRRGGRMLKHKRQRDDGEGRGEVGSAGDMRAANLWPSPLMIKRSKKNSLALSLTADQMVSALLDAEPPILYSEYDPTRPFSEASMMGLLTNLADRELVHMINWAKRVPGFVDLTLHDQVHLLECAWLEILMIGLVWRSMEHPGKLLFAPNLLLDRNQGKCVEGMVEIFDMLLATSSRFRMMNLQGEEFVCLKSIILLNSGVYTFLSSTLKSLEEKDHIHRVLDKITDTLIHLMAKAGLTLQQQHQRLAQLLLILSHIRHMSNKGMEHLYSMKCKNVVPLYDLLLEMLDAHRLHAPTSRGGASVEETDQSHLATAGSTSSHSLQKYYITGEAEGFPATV
# In short: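 In this metabolism-positive format, a 2-hour exposure to alginate-immobilized rat S9 precedes a 24 hour luciferase transactivation readout in VM7Luc4E2 cells. Dosing spans 10 concentrations from 0.002 to 200 uM.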
# [15] = target: Estrogen receptor (Homo sapiens) (UniProt P03372); assay: CCTE_Deisenroth_AIME_384WELL_LUC_Inactive: CCTE's 384-well Estrogen Receptor Transactivation Assay without AIME metabolic competence (ERTA luciferase; metabolism negative), Deisenroth Lab (AID 2284038; active = hit-call score of the fitted dose curve at least 0.9, where 1 is the maximum;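 also: hits raise estrogen receptor luciferase signal so potencies reflect agonists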)
# In short: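 Metabolism-negative mode: AIME lids stamped in alginate-water, no hepatic S9. 2 h chemical incubation → medium onto VM7Luc4E2 ERTA, 24 h. Readout luciferase luminescence; gain-of-signal fit vs 17beta-estradiol. Conc. 0.002 - 200 uM.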
# [16] = CCTE_Deisenroth_AIME_384WELL_CTox_Inactive: Cytotoxicity Assessment (CTOX) in CCTE's 384-well Estrogen Receptor Transactivation Assay without AIME metabolic competence (metabolism negative), Deisenroth Lab (AID 2284039; active = hit-call score of the fitted dose curve at least 0.9, where 1 is the maximum;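 also: cell viability via live-cell protease substrate cleaved to fluorescent probe; cells exposed 24 h to medium preincubated 2 h with alginate-water beads without S9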)
# In short: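 Metabolism-negative arm: chemicals (10-point, 0.002 - 200 uM) preincubated 2 h with alginate-water lids, medium moved onto VM7Luc4E2 cells for 24 h. Fluorescent live-cell protease readout; bidirectional curve fit.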
# [17] = target: Estrogen receptor (Homo sapiens) (UniProt P03372); assay: CCTE_Deisenroth_AIME_384WELL_LUC_Shift: CCTE's 384-well Estrogen Receptor Transactivation Assay with AIME metabolic competence data shift (ERTA luciferase; difference in metabolism positive and negative), Deisenroth Lab (AID 2284041);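 also: shift is response with S9 minus without S9 so positive means metabolism raised ER signal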
# In short: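 Here, parent compounds undergo 2 h phase I metabolism by PB/BNF-induced rat S9 before 24 h transactivation in VM7Luc4E2 cells; the curve models S9-positive minus S9-negative response over a 10-point series.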
# [18] = CCTE_Deisenroth_AIME_384WELL_CTox_Active: Cytotoxicity Assessment (CTOX) in CCTE's 384-well Estrogen Receptor Transactivation Assay with AIME metabolic competence (metabolism positive), Deisenroth Lab (AID 2284037; active = hit-call score of the fitted dose curve at least 0.9, where 1 is the maximum;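 also: chemicals first conditioned 2 h by alginate-bound induced rat liver S9 before cells; activity means signal loss indicating cell death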)
# In short: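 VM7Luc4E2 breast cells received medium pre-incubated 2 h with chemical over alginate microspheres holding induced male Sprague Dawley rat liver S9; viability read 24 h later by protease-substrate fluorescence. Loss of signal, bidirectional fit, 0.002–200 uM.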
smiles,measurement,setting,value
CCCCC(CC)COP(=O)(O)OCC(CC)CCCC (stereo not drawn),outcome,[1],inactive
same,outcome,[2],inactive
same,outcome,[3],inactive
same,outcome,[4],inactive
same,outcome,[5],inactive
same,outcome,[6],inactive
same,outcome,[7],inactive
same,AC50,[8],0.00823 µM (active)
same,outcome,[9],inactive
same,outcome,[10],inactive
NC(=O)C(F)(F)C(F)(F)C(F)(F)C(F)(F)F,outcome,[11],inactive
same,outcome,[12],inactive
O=C(O)C(F)(F)C(F)(F)C(F)(F)C(F)(F)C(F)(F)C(F)(F)C(F)(F)C(F)(F)C(F)(F)C(F)F,outcome,[11],inactive
same,outcome,[12],inactive
COC(=O)CCC(F)(F)C(F)(F)C(F)(F)C(F)(F)F,outcome,[11],inactive
same,outcome,[12],inactive
FC(F)(F)C(F)(F)C(F)(F)C(F)(F)C(F)(F)C(F)(F)CC1CO1 (stereo not drawn),outcome,[11],inactive
same,outcome,[12],inactive
O=C(O)C(F)(F)C(F)(F)C(F)(F)F,outcome,[11],inactive
same,outcome,[13],inactive
same,outcome,[12],inactive
C(=C(c1ccccc1)c1ccccc1)c1ccccc1,AC50,[14],4.42 µM (active)
same,AC50,[15],9.48 µM (active)
same,outcome,[16],inactive
same,AC50,[17],0.869 µM (active)
CCN(Cc1cccc(S(=O)(=O)O)c1)c1ccc(C(=C2C=CC(=[N+](CC)Cc3cccc(S(=O)(=O)O)c3)C=C2)c2ccc(O)cc2S(=O)(=O)[O-])cc1,AC50,[18],124 µM (active)
same,AC50,[16],100 µM (active)
same,outcome,[17],inactive
